Assay results from PubChem BioAssay (NCATS).
Results filed as inconclusive are left out. Entries that show only a call come without a potency. Active and inactive are the calls of the source. Calls follow the shape of the dose curve; as a rule, active = well fitted cell-killing curve with a large enough effect; inconclusive = small, poorly fitted or top-dose-only effect, or effect the other way; inactive = no such curve, though single readings can be large or run the other way.

Experiment: qHTS assay to identify small molecule inhibitors of chordoma cells - UCH-1 (AID 1259355); also: nearly all actives have a fitted effect of over 55% in size
Settings: UCH-1 chordoma viability, CellTiter-Glo, 48 h, combination, with auranofin plus four topoisomerase inhibitors; series mostly up to 46.1 µM
Text: NIH Chemical Genomics Center [NCGC]
Chordoma is a rare and slow growing tumor that can occur anywhere along the spine, from the base of the skull to the tailbone. Current treatment options for chordoma is surgery and radiation therapy for those who are not candidates for surgery. But chordomas tend to return in the same location or surrounding areas of the original tumor after surgery and/or radiation. Chemotherapy can slow down the progression of the tumor. As chordoma is slow growing, the general cytotoxic agents that kill fast growing cells are ineffective, and some patients have been reported to respond to molecularly targeted drugs.
NCATS Pharmaceutical Collection (NPC) containing approximately 3000 clinically approved and investigational drugs were used to screen at 15 concentrations in a chordoma cell lines, UCH-1, to identify small molecule compounds that can inhibit chordoma cell growth.
NCGC Assay Protocol Summary:
Human chordoma cell line UCH-1 was dispensed at 800 per well in 4uL of culture medium into white solid bottom 1536-well plates (Corning Life Sciences, Corning, NY) using a Multidrop Combi (Thermo Scientific, Waltham, MA) dispenser. The assay plates were incubated at 37 C and 5% CO2 for an overnight, and then 23nL of compounds dissolved in DMSO and positive control were transferred using a Pintool station (Wako, San Diego, CA). Compound treatment was followed by the addition of 1uL of the combination compounds (1uM Auranofin, 500nM each of Camptothecin, Doxorubicin, Rubitecan, and Topotecan) and assay medium to each well of the assay plates using Flying Reagent Dispenser (FRD, Aurora Discovery, San Diego, CA). The assay plates were incubated at 37 C and 5% CO2 for 48hr. Then 5uL of CellTiter-Glo reagent (Promega Corporation, Madison, WI) was added to each well of the assay plates using FRD. After 30min incubation at room temperature, the luminescence signal was quantified using a ViewLux plate reader (PerkinElmer, Shelton, CT).
Potency is read from the fitted curve at half-maximal effect.

| SMILES | Potency |
| --- | --- |
| CCN(CC)CCOC(=O)c1ccc(N)cc1 | inactive |
| O=C(O)Cc1cccc2ccccc12 | inactive |
| CCn1cc(C(=O)O)c(=O)c2ccc(C)nc21 | inactive |
| CC(=O)c1ccc(S(=O)(=O)NC(=O)NC2CCCCC2)cc1 | inactive |
| CCCCC1C(=O)N(c2ccccc2)N(c2ccccc2)C1=O | inactive |
| Cc1cnc(C(=O)O)c[n+]1[O-] | inactive |
| Cc1cccc(C)c1OCC(C)N (stereo not drawn) | inactive |
| C[N+](C)(C)CCCCCC[N+](C)(C)C | inactive |
| CC(=O)O[C@]1(C(C)=O)CC[C@H]2[C@@H]3C=C(Cl)C4=CC(=O)[C@@H]5C[C@@H]5[C@]4(C)[C@H]3CC[C@@]21C | inactive |
| C[N+]1(C)[C@@H]2CC(OC(=O)[C@H](CO)c3ccccc3)C[C@H]1[C@H]1O[C@@H]12 (stereo partly drawn) | inactive |
| CC1=C(/C=C/C(C)=C/C=C/C(C)=C/C(=O)Nc2ccc(O)cc2)C(C)(C)CCC1 | inactive |
| COc1ccccc1N1CCN(CCCNc2cc(=O)n(C)c(=O)n2C)CC1 | inactive |
| CCN(CC)C(=O)c1ccc(O)c(OC)c1 | inactive |
| O=C(O)CCc1nc(-c2ccccc2)c(-c2ccccc2)o1 | inactive |
| NC(N)=Nc1nc(CSCC/C(N)=N/S(N)(=O)=O)cs1 | inactive |
| NCCS | inactive |
| COC(=O)[C@@H]1[C@H]2C[C@H]3c4[nH]c5ccccc5c4CCN3C[C@@H]2CC[C@@H]1O | inactive |

| SMILES | Potency |
| --- | --- |
| CC[C@]1(O)C[C@@H]2CN(CCc3c([nH]c4ccccc34)[C@@](C(=O)OC)(c3cc4c(cc3OC)N(C)[C@H]3[C@@](O)(C(=O)OC)[C@H](OC(C)=O)[C@]5(CC)C=CCN6CC[C@]43[C@@H]65)C2)C1 | 5.62 µM (active) |
| O=c1[nH]cnc2c1ncn2[C@H]1CC[C@@H](CO)O1 | inactive |
| CCCNC(=O)NS(=O)(=O)c1ccc(Cl)cc1 | inactive |
| OC[C@@H](O)[C@H](O)[C@H](O)[C@@H](O)CO | inactive |
| O=C1NC(=O)C(c2ccccc2)(c2ccccc2)N1 | inactive |
| O=C(O)c1cc(-c2ccccc2)nc2ccccc12 | inactive |
| CCN(CC)CCNC(=O)c1ccc(N)cc1 | inactive |
| CN(C)CCC(c1ccccc1)c1ccccn1 (stereo not drawn) | inactive |
| O=C1NCC2(CCN(CCc3ccccc3)CC2)O1 | inactive |
| CC(=O)N[C@@H](CS)C(=O)O | inactive |
| C[C@@H](O)[C@H]1C(=O)N2C(C(=O)O)=C(S[C@@H]3CN[C@H](C(=O)N(C)C)C3)[C@H](C)[C@H]12 | inactive |
| CC(=O)CCCCn1c(=O)c2c(ncn2C)n(C)c1=O | inactive |
| CC(C)NCC(O)COc1cccc2[nH]ccc12 (stereo not drawn) | inactive |
| O=C(NCCN1CCOCC1)c1ccc(Cl)cc1 | inactive |
| Clc1ccc(Cn2c(CN3CCCC3)nc3ccccc32)cc1 | inactive |
| CCN1CCC[C@H]1CNC(=O)c1cc(S(N)(=O)=O)ccc1OC | inactive |
